Bioassay records as filed in PubChem.
Beta apoptosis: inhibitors of cytokine-induced beta cell apoptosis, primary screen, luminescence. 300,000 compounds, 0.8% hits. protection from apoptosis, % (no concentration beside the values). INS-1E cytokine-induced death, ATP luminescence, 48 h; percent of positive-control rescue, neutral wells zero;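 active means Every replicate reaches about 75%, or at least half do and their mean reaches it too, limit read from the data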;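 further: higher means more ATP so stronger rescue from cytokine killing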
MPTP inh: mitochondrial permeability transition pore inhibitors, primary screen, biochemical, isolated mouse mitochondria, absorbance; Ca2+ swelling absorbance, 30 min; inhibition, % at 10 µM; 360,000 compounds, 1.4% hits;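 active means inhibition of 50% or more, scaled per plate between neutral and stimulator controls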
CSC inhib: cancer stem cell viability inhibitors, primary screen, luminescence; cancer stem cell-like cells viability; 300,000 compounds, 1.1% hits; inhibition, % at 7.5 µM; in the data active means inhibition above about 75%; tested in HMLE shEcad cells
Mdm2 MdmX PPI: inhibitors of human Mdm2-MdmX association, primary screen, cell-based, luminescence, split luciferase, SaOS-2, uHTS | Protein Mdm4 (Homo sapiens) + E3 ubiquitin-protein ligase Mdm2 (Homo sapiens), … | SaOS-2 split-luciferase Mdm2/MdmX complementation | inhibition, % at 8 µM | 330,000 compounds, 3% hits;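 active means inhibition of at least 50% at 8 µM in the primary screen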
Target sequence (O15151 whole entry, looked up): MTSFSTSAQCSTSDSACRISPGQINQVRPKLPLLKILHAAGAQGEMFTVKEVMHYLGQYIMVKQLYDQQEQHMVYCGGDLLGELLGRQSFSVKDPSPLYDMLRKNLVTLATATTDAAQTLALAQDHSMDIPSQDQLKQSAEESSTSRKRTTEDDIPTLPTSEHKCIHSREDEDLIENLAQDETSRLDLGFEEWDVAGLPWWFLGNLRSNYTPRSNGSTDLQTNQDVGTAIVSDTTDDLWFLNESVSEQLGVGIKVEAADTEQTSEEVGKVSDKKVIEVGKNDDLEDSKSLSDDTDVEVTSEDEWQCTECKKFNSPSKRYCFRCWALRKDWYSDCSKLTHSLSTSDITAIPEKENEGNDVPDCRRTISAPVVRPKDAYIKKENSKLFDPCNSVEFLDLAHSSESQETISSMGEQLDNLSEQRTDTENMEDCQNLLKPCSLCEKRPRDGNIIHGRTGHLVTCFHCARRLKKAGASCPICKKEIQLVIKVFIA
Target sequence (Q00987 whole entry, looked up): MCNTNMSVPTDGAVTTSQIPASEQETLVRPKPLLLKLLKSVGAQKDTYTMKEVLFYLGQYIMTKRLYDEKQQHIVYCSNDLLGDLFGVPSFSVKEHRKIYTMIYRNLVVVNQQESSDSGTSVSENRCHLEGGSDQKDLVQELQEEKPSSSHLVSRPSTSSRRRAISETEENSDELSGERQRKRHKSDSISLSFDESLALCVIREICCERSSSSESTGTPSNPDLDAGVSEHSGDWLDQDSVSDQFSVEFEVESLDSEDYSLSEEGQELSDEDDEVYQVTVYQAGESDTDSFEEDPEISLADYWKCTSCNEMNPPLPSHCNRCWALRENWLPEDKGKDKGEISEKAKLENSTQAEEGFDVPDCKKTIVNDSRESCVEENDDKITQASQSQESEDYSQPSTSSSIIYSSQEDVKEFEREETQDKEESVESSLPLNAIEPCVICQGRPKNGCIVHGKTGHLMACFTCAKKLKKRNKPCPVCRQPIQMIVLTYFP
GRIN3A LBD mod: binders of NR3A ligand-binding domain, primary screen, biophysical, differential scanning fluorimetry, uHTS; Glutamate receptor ionotropic, NMDA 3A (GRIN3A) ligand-binding domain; NR3A LBD differential scanning fluorimetry, Tm shift; 0% = protein alone, 100% = glycine-bound protein; Tm shift relative to glycine control, % at 25 µM; 340,000 compounds, 2.5% hits; AID 1259313, 2017;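 active means melting temperature shift of at least 10% of the positive control shift, at one fixed dose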
Gli-Sufu antag: Gli-Sufu pathway antagonists, primary screen, luciferase luminescence, Sufu-KO-LIGHT cells, uHTS. Sufu-KO-LIGHT fibroblasts, Gli luciferase reporter luminescence. 340,000 compounds, 0.74% hits. AID 588413, 2011. inhibition, % at 5 µM;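 active means inhibition above about 55%, limit read from the data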
Of the large screens only hits and unclear results are named; the others gave an inactive call. The list is not random: actives were taken first. Their share in the collection is about 6.6%.

O=C(CCN1C(=O)NC2(CCCC2)C1=O)Nc1ccc(-c2nc3ccccc3s2)cc1	GRIN3A LBD mod 26 (no result: Beta apoptosis, CSC inhib)
CNC(=O)COC(=O)c1ccccc1C(=O)c1ccc(Cl)c([N+](=O)[O-])c1	none (no result: Beta apoptosis, CSC inhib, Mdm2 MdmX PPI)
COc1cc(/C=C(\C#N)c2ccccn2)ccc1OCc1ccc(Cl)cc1	GRIN3A LBD mod 14
COc1ccc(-c2ccnc(SCC(=O)c3ccc(OC)c(OC)c3)n2)cc1	GRIN3A LBD mod 14
CC(=O)Nc1ccc(S(=O)(=O)N(C)CC(=O)OC2CCCCC2=O)cc1 (stereo unspecified)	none (no result: CSC inhib)
Cc1nc(Nc2ccc(S(N)(=O)=O)cc2)sc1-c1ccccc1	GRIN3A LBD mod 16
Cc1cc(S(=O)(=O)N2CCOCC2)ccc1OCC(=O)Nc1ccc(F)c(Cl)c1	GRIN3A LBD mod 44.4 (no result: CSC inhib)
O=C(CN1CCCc2ccccc21)N/N=C/c1ccc(F)cc1F	none
COc1ccc(NC(=O)Nc2sc(=S)n(C)c2C)cc1	GRIN3A LBD mod 23.9
C/C(=N\NC(=O)COc1ccccc1)c1ccc(O)cc1	GRIN3A LBD mod 13.1
COc1ccc(C(=O)NC(NC(=S)Nc2ccc(S(N)(=O)=O)cc2)C(Cl)(Cl)Cl)cc1 (stereo unspecified)	GRIN3A LBD mod 13.1
Cc1ccc(NC(=O)CCc2nnc3ccc(N4CCC(C)CC4)nn23)nc1	none
Cc1ccc(Nc2nc(NCCCN3CCOCC3)nc(N)c2[N+](=O)[O-])cc1	none
O=C(C[C@H]1CC[C@H](NC(=O)Nc2ccccc2F)[C@@H](CO)O1)NCc1ccc(-c2ccccc2)cc1	none (no result: Beta apoptosis, CSC inhib, Mdm2 MdmX PPI, GRIN3A LBD mod, Gli-Sufu antag)
CCc1ccc(S(=O)(=O)/N=C2/C=C(Sc3ncn[nH]3)C(=O)c3ccccc32)cc1	Beta apoptosis 127.1, CSC inhib 104.0 (no result: Mdm2 MdmX PPI)
C[C@H](CO)N1C[C@H](C)[C@@H](CN(C)C(=O)CCC(F)(F)F)OCc2cnnn2CCCC1=O	none (no result: Beta apoptosis, CSC inhib, Mdm2 MdmX PPI, GRIN3A LBD mod, Gli-Sufu antag)
Cc1c(Br)c([N+](=O)[O-])nn1CC(=O)NCC1CCCO1 (stereo unspecified)	none
O=C(/C=C/c1ccccc1)N1CCN(c2ccc([N+](=O)[O-])c(N3CCOCC3)c2)CC1	GRIN3A LBD mod 20.1 (no result: CSC inhib)
Brc1ccc(-c2csc(-c3c[nH]c4ccccc34)n2)cc1	GRIN3A LBD mod 47
CCC(c1nc2ccccc2[nH]1)n1c(-c2ccnc(Cl)c2)nc2ccccc21 (stereo unspecified)	none (no result: Beta apoptosis, CSC inhib, Mdm2 MdmX PPI, GRIN3A LBD mod, Gli-Sufu antag)
S=c1[nH]nc(-c2cc(-c3ccccc3)n[nH]2)n1/N=C/c1ccc(Cl)c(Cl)c1	GRIN3A LBD mod 24
Fc1cccc(C2NN=C(c3ccccc3)S2)c1 (stereo unspecified)	GRIN3A LBD mod 34
CCCCC1=C(C(=O)OCC)C(C(=O)OCC)Oc2ccccc21 (stereo unspecified)	GRIN3A LBD mod 18.1 (no result: Beta apoptosis, CSC inhib)
O=C(Oc1ccc2ccccc2c1)c1ccccc1	GRIN3A LBD mod 18.9
CC(C)n1c(O)c(/C=C2\C=Nc3ccccc32)sc1=Nc1ccccc1	GRIN3A LBD mod 24.8
COc1ccc(C(=O)Nc2ccc(S(=O)(=O)N3CCOCC3)cc2)cc1	GRIN3A LBD mod 27
Cc1csc(NC(=O)c2ccc3nc[nH]c3c2)n1	none (no result: Beta apoptosis)
O=C(COc1ccccc1[N+](=O)[O-])N1CCC(Cc2ccccc2)CC1	none (no result: CSC inhib)
Cn1c(CCN2CCCCC2)nc2cc(NC(=O)COc3ccc(Cl)cc3)ccc21	none
CC(=O)Nc1sc(N/N=C/c2ccccc2)nc1-c1ccc(C)cc1	GRIN3A LBD mod 11
CCCOC(=O)c1c(-c2ccccc2)nc(CC)c(C(=O)SCC)c1CCC	GRIN3A LBD mod 10
O=C1C=CC(=O)N1c1ccc(OC(F)F)cc1	CSC inhib 103 (no result: Mdm2 MdmX PPI)
CC(C)N(Cc1ccccc1)C(=O)CN1C(=O)NC2(CCOc3ccccc32)C1=O (stereo unspecified)	none
Cc1c(OCC(=O)NCC(O)c2ccccc2)ccc2c3c(c(=O)oc12)CCCC3 (stereo unspecified)	none
S=C(Nc1ccc(Nc2ccccc2)cc1)Nc1ccccn1	Beta apoptosis 86.2
COc1ccccc1C(=O)NCCC(=O)Nc1nc2ccccc2[nH]1	none
Nc1ccccc1C(=O)NCc1ccc(Cl)cc1	GRIN3A LBD mod 12
